# Laboratory results: PubChem BioAssay (NCI)
# “And” between values parts separate entries of the source, which are not always exact repeats. Equal entries are not always repeated. This is part of a sample that, as a whole, favours compounds with a hit. Of some 79,000 tested, about 15% had one in any assay. More than one record can exist for a structure, and the calls need not agree. The source made the active and inactive calls. Rule as the data show it: active = growth inhibition above about 70%; inactive = the rest.
# How the values were obtained:
# [1] = NCI Yeast Anticancer Drug Screen. Data for the rad52 strain (AID 147);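 also: 0% = growth of vehicle-treated control cultures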; conditions: S. cerevisiae rad52 mutant growth inhibition, stronger effect = higher value
# Summary of the method: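 Read-out: growth inhibition versus vehicle-treated controls. Cells were a DNA repair-deficient yeast strain treated with compounds.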
# [2] = NCI Yeast Anticancer Drug Screen. Data for the rad50EPP+ strain (AID 151);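 also: 0% = growth of vehicle-treated control cultures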; conditions: S. cerevisiae rad50 mutant strain, stronger effect = higher value
# Summary of the method: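 Growth inhibition read against vehicle controls in rad50EPP+ yeast, a strain altered in DNA damage repair, after compound exposure.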
# [3] = NCI Yeast Anticancer Drug Screen. Data for the mgt1 strain (AID 153); conditions: S. cerevisiae mgt1 mutant growth inhibition, stronger effect = higher value
# Summary of the method: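 mgt1 yeast grown with test compound; read-out is growth inhibition versus vehicle-treated cultures.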
# [4] = NCI Yeast Anticancer Drug Screen. Data for the rad50 strain (AID 155);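 also: 0% = growth of vehicle-only cultures of the same strain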; conditions: S. cerevisiae rad50 strain growth inhibition, stronger effect = higher value
# Summary of the method: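 Inhibition values express reduced yeast growth in compound-treated cultures relative to vehicle-treated controls.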
# [5] = NCI Yeast Anticancer Drug Screen. Data for the rad14 strain (AID 159);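 also: 0% = growth of vehicle-treated control cultures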; conditions: S. cerevisiae rad14 strain growth inhibition, stronger effect = higher value
# Summary of the method: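 A mutant yeast strain defective in DNA damage repair is treated with compound; inhibition of its growth is scored against untreated, vehicle-exposed cultures.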
# [6] = NCI Yeast Anticancer Drug Screen. Data for the sgs1 mgt1 strain (AID 161);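 also: 0% = growth of cultures given vehicle only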; conditions: S. cerevisiae sgs1 mgt1 strain, stronger effect = higher value
# Summary of the method: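 Mutant yeast exposed to compound; growth scored against vehicle-only wells.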
# [7] = NCI Yeast Anticancer Drug Screen. Data for the CLN2oe strain (AID 163);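 also: 0% = growth of vehicle-only control cultures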; conditions: S. cerevisiae CLN2oe strain, stronger effect = higher value
# Summary of the method: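 Read-out: yeast growth inhibition, expressed relative to vehicle-only controls. The strain bears an engineered cell-cycle alteration.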
# [8] = NCI Yeast Anticancer Drug Screen. Data for the cln2 rad14 strain (AID 165);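 also: 0% = growth equal to vehicle treated cultures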; conditions: S. cerevisiae cln2 rad14 strain, stronger effect = higher value
# Summary of the method: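 cln2 rad14 yeast strain; compound exposure; growth inhibition read vs vehicle controls.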
# [9] = NCI Yeast Anticancer Drug Screen. Data for the bub3 strain (AID 167); conditions: S. cerevisiae bub3 mutant strain, stronger effect = higher value
# Summary of the method: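 Steps: expose the mutant yeast strain to compound; grow alongside vehicle-treated cultures; measure growth; express inhibition against the vehicle cultures.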
# [10] = NCI Yeast Anticancer Drug Screen. Data for the wt2 strain (AID 169);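 also: 0% = growth of vehicle-treated yeast cultures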; conditions: S. cerevisiae wt2 strain growth inhibition, stronger effect = higher value
# Summary of the method: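 Read-out: growth inhibition versus vehicle-treated control cultures after compound exposure of the yeast strain.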
# [11] = NCI Yeast Anticancer Drug Screen. Data for the mlh1 strain (AID 171);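 also: 0% = growth of vehicle-treated control cultures of the same strain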; conditions: S. cerevisiae mlh1 strain growth inhibition, stronger effect = higher value
# Summary of the method: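 Read-out: growth inhibition versus vehicle controls. Strain: engineered yeast with a defined DNA repair or cell cycle defect, compound-treated.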
# [12] = NCI Yeast Anticancer Drug Screen. Data for the sgs1 strain (AID 173);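 also: 0% = growth of vehicle-only control cultures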; conditions: S. cerevisiae sgs1 mutant, stronger effect = higher value
# Summary of the method: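 Read-out: yeast growth inhibition relative to vehicle controls, following compound exposure of a strain with a defined DNA repair/cell cycle alteration.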
# [13] = NCI Yeast Anticancer Drug Screen. Data for the mlh1 rad18 strain (AID 175); conditions: S. cerevisiae mlh1 rad18 strain growth inhibition, stronger effect = higher value
# Summary of the method: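 Yeast w/ defined DNA-repair lesions; compound exposure; growth vs vehicle controls → % inhibition.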
# [14] = NCI Yeast Anticancer Drug Screen. Data for the rad18 strain (AID 177); conditions: S. cerevisiae rad18 mutant growth inhibition, stronger effect = higher value
# Summary of the method: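 Readout: growth inhibition vs vehicle controls. Cells: genetically altered yeast strain, DNA repair defect.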
# [15] = NCI Yeast Anticancer Drug Screen. Data for the mec2-1 strain (AID 157); conditions: S. cerevisiae mec2-1 strain, stronger effect = higher value
# Summary of the method: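 Yeast mec2-1 mutant treated with compound. Readout: growth inhibition vs vehicle controls.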
# [16] = at 5.0 µM (retest, dose inferred, filed as 0.5)
# [17] = at 50.0 µM (retest, dose inferred, filed as 5.0)
compound,measurement,setting,value
O=[N+]([O-])c1cc(S(=O)(=O)F)ccc1Cl,growth inhibition,[1]; at 1.2 µM,20% (inactive)
same,growth inhibition,[1]; at 3.7 µM,24% (inactive)
same,growth inhibition,[1]; at 11.0 µM,49% (inactive)
same,growth inhibition,[1]; at 33.0 µM,94% (active)
same,growth inhibition,[1]; at 100.0 µM,98% (active)
same,growth inhibition,[2]; at 1.2 µM,13% (inactive)
same,growth inhibition,[2]; at 3.7 µM,20% (inactive)
same,growth inhibition,[2]; at 11.0 µM,47% (inactive)
same,growth inhibition,[2]; at 33.0 µM,82% (active)
same,growth inhibition,[2]; at 100.0 µM,99% (active)
same,growth inhibition,[3]; at 1.2 µM,11% (inactive)
same,growth inhibition,[3]; at 3.7 µM,20% (inactive)
same,growth inhibition,[3]; at 11.0 µM,18% (inactive)
same,growth inhibition,[3]; at 33.0 µM,93% (active)
same,growth inhibition,[3]; at 100.0 µM,99% (active)
same,growth inhibition,[4]; at 1.2 µM,18% (inactive)
same,growth inhibition,[4]; at 3.7 µM,20% (inactive)
same,growth inhibition,[4]; [16],51% (inactive)
same,growth inhibition,[4]; at 11.0 µM,38% (inactive)
same,growth inhibition,[4]; at 33.0 µM,94% (active)
same,growth inhibition,[4]; [17],57% (inactive)
same,growth inhibition,[4]; at 50.0 µM,92.5% (active)
same,growth inhibition,[4]; at 100.0 µM,100% (active)
same,growth inhibition,[5]; at 1.2 µM,1% (inactive)
same,growth inhibition,[5]; at 3.7 µM,-6% (inactive)
same,growth inhibition,[5]; at 11.0 µM,7% (inactive)
same,growth inhibition,[5]; at 33.0 µM,94% (active)
same,growth inhibition,[5]; at 100.0 µM,99% (active)
same,growth inhibition,[6]; [16],11% (inactive)
same,growth inhibition,[6]; [17],100% (active)
same,growth inhibition,[6]; at 50.0 µM,93.4% (active)
same,growth inhibition,[7]; at 1.2 µM,26% (inactive)
same,growth inhibition,[7]; at 3.7 µM,20% (inactive)
same,growth inhibition,[7]; at 11.0 µM,39% (inactive)
same,growth inhibition,[7]; at 33.0 µM,93% (active)
same,growth inhibition,[7]; at 100.0 µM,98% (active)
same,growth inhibition,[8]; [16],27% (inactive)
same,growth inhibition,[8]; [17],100% (active)
same,growth inhibition,[8]; at 50.0 µM,92.4% (active)
same,growth inhibition,[9]; at 1.2 µM,-10% (inactive)
same,growth inhibition,[9]; at 3.7 µM,-6% (inactive)
same,growth inhibition,[9]; [16],39% (inactive)
same,growth inhibition,[9]; at 11.0 µM,1% (inactive)
same,growth inhibition,[9]; at 33.0 µM,90% (active)
same,growth inhibition,[9]; [17],99% (active)
same,growth inhibition,[9]; at 50.0 µM,93.2% (active)
same,growth inhibition,[9]; at 100.0 µM,98% (active)
same,growth inhibition,[10]; at 1.2 µM,-11% (inactive)
same,growth inhibition,[10]; at 3.7 µM,-4% (inactive)
same,growth inhibition,[10]; at 11.0 µM,17% (inactive)
same,growth inhibition,[10]; at 33.0 µM,85% (active)
same,growth inhibition,[10]; at 100.0 µM,98% (active)
same,growth inhibition,[11]; at 1.2 µM,15% (inactive)
same,growth inhibition,[11]; at 3.7 µM,19% (inactive)
same,growth inhibition,[11]; at 11.0 µM,29% (inactive)
same,growth inhibition,[11]; at 33.0 µM,95% (active)
same,growth inhibition,[11]; at 100.0 µM,99% (active)
same,growth inhibition,[12]; at 1.2 µM,6% (inactive)
same,growth inhibition,[12]; at 3.7 µM,13% (inactive)
same,growth inhibition,[12]; at 11.0 µM,50% (inactive)
same,growth inhibition,[12]; at 33.0 µM,97% (active)
same,growth inhibition,[12]; at 100.0 µM,98% (active)
same,growth inhibition,[13]; [16],32% (inactive)
same,growth inhibition,[13]; [17],54% (inactive)
same,growth inhibition,[13]; at 50.0 µM,92.8% (active)
same,growth inhibition,[14]; at 1.2 µM,4% (inactive)
same,growth inhibition,[14]; at 3.7 µM,15% (inactive)
same,growth inhibition,[14]; at 11.0 µM,30% (inactive)
same,growth inhibition,[14]; at 33.0 µM,92% (active)
same,growth inhibition,[14]; at 100.0 µM,99% (active)
Cc1ccc(C(=O)CCl)c(C)c1,growth inhibition,[4]; [16],11% (inactive) and 16% (inactive)
same,growth inhibition,[4]; [17],99% (active) and 94% (active)
same,growth inhibition,[4]; at 50.0 µM,96.4% (active) and 87.7% (active)
same,growth inhibition,[15]; [16],23% (inactive) and 18% (inactive)
same,growth inhibition,[15]; [17],99% (active) and 92% (active)
same,growth inhibition,[15]; at 50.0 µM,98.2% (active) and 91.6% (active)
same,growth inhibition,[6]; [16],25% (inactive) and 11% (inactive)
same,growth inhibition,[6]; [17],99% (active) and 55% (inactive)
same,growth inhibition,[6]; at 50.0 µM,94.7% (active) and 96.1% (active)
same,growth inhibition,[8]; [16],15% (inactive) and 17% (inactive)
same,growth inhibition,[8]; [17],97% (active) and 83% (active)
same,growth inhibition,[8]; at 50.0 µM,87.3% (active) and 71.6% (active)
same,growth inhibition,[9]; [16],8% (inactive) and 2% (inactive)
same,growth inhibition,[9]; [17],99% (active) and 97% (active)
same,growth inhibition,[9]; at 50.0 µM,91.8% (active) and 90.2% (active)
same,growth inhibition,[13]; [16],28% (inactive) and 7% (inactive)
same,growth inhibition,[13]; [17],99% (active)
same,growth inhibition,[13]; at 50.0 µM,97.7% (active) and 97.1% (active)
C/C1=C\[C@@H](O)C(=O)/C=C/C=C\c2csc(n2)[C@@H](C)NC(=O)C[C@@]2(CC1)S(=O)SC(=O)[C@]2(C)O (some centres not stated),growth inhibition,[4]; [16],92% (active)
same,growth inhibition,[4]; [17],98% (active)
same,growth inhibition,[4]; at 50.0 µM,91.6% (active)
same,growth inhibition,[15]; [16],98% (active)
same,growth inhibition,[15]; [17],99% (active)
same,growth inhibition,[15]; at 50.0 µM,92.5% (active)
same,growth inhibition,[6]; [16],90% (active)
same,growth inhibition,[6]; [17],98% (active)
same,growth inhibition,[6]; at 50.0 µM,92.2% (active)
same,growth inhibition,[8]; [16],97% (active)
same,growth inhibition,[8]; [17],98% (active)
same,growth inhibition,[8]; at 50.0 µM,89.2% (active)
same,growth inhibition,[9]; [16],94% (active)
same,growth inhibition,[9]; [17],98% (active)
same,growth inhibition,[9]; at 50.0 µM,90.3% (active)
same,growth inhibition,[13]; [16],96% (active)
same,growth inhibition,[13]; [17],98% (active)
same,growth inhibition,[13]; at 50.0 µM,85% (active)
O=C(CCCC(=O)NNC(=O)Nc1cccc(S(=O)(=O)F)c1)NNC(=O)Nc1cccc(S(=O)(=O)F)c1,growth inhibition,[4]; [16],1% (inactive)
same,growth inhibition,[4]; [17],3% (inactive)
same,growth inhibition,[4]; at 50.0 µM,73.2% (active)
same,growth inhibition,[15]; [16],11% (inactive)
same,growth inhibition,[15]; [17],20% (inactive)
same,growth inhibition,[15]; at 50.0 µM,72.3% (active)
same,growth inhibition,[6]; [16],3% (inactive)
same,growth inhibition,[6]; [17],-19% (inactive)
same,growth inhibition,[6]; at 50.0 µM,80% (active)
same,growth inhibition,[8]; [16],-8% (inactive)
same,growth inhibition,[8]; [17],-8% (inactive)
same,growth inhibition,[8]; at 50.0 µM,52.7% (inactive)
same,growth inhibition,[9]; [16],-6% (inactive)
same,growth inhibition,[9]; [17],-1% (inactive)
same,growth inhibition,[9]; at 50.0 µM,84.3% (active)
same,growth inhibition,[13]; [16],9% (inactive)
same,growth inhibition,[13]; [17],33% (inactive)
same,growth inhibition,[13]; at 50.0 µM,72.8% (active)
O=c1[nH]cnc2[nH]cc(CN3CCCCC3)c12,growth inhibition,[4]; [16],7% (inactive)
same,growth inhibition,[4]; [17],21% (inactive)
same,growth inhibition,[4]; at 50.0 µM,17.8% (inactive)
same,growth inhibition,[15]; [16],-7% (inactive)
same,growth inhibition,[15]; [17],2% (inactive)
same,growth inhibition,[15]; at 50.0 µM,13.2% (inactive)
same,growth inhibition,[6]; [16],-1% (inactive)
same,growth inhibition,[6]; [17],29% (inactive)
same,growth inhibition,[6]; at 50.0 µM,-1.4% (inactive)
same,growth inhibition,[8]; [16],-32% (inactive)
same,growth inhibition,[8]; [17],0% (inactive)
same,growth inhibition,[8]; at 50.0 µM,33.2% (inactive)
same,growth inhibition,[9]; [16],12% (inactive)
same,growth inhibition,[9]; [17],-1% (inactive)
same,growth inhibition,[9]; at 50.0 µM,-54.8% (inactive)
same,growth inhibition,[13]; [16],3% (inactive)
same,growth inhibition,[13]; [17],8% (inactive)
same,growth inhibition,[13]; at 50.0 µM,9.4% (inactive)
